Results published in PubChem BioAssay AID602400 (Sanford-Burnham Center for Chemical Genomics, 2012).
Unmarked numbers belong to inactive results. How the calls were made is not given here.

Test: off-target activity on Bfl-1 – biochemical, set 4, counter-screen for UBC13 polyubiquitination inhibitor project, SAR follow-up (AID 602400)
Settings: Bfl-1 counterscreen for UBC13 inhibitors
Compound Cc1cc(C)cc(NC(=O)C2CCCN(c3ncnc4c3nc3n4CCCC3)C2)c1 (configuration not stated) has an IC50 greater than 100 µM. Compound O=C(NCC1CCN(Cc2ccc(Cl)c(Cl)c2)CC1)C1CCCN(c2ncnc3c2nc2n3CCCC2)C1 (configuration not stated) has an IC50 greater than 100 µM. In the case of Cc1ccc(NC(=O)C2CCCN(c3ncnc4c3nc3n4CCCC3)C2)cc1Br (configuration not stated), the IC50 was greater than 100 µM. With O=C(NCc1ccc(Cl)c(Cl)c1)C1CCN(c2ncnc3c2nc2n3CCCC2)CC1 the IC50 was greater than 100 µM. Cc1ccc(NC(=O)C2CCN(c3ncnc4c3nc3n4CCCCC3)CC2)cc1C showed an IC50 greater than 100 µM. For Cc1ccc(NC(=O)C2CCCN(c3ncnc4c3nc3n4CCCC3)C2)cc1F (configuration not stated), the IC50 was greater than 100 µM. O=C(Nc1cccc(Cl)c1)C1CCN(c2ncnc3c2nc2n3CCCCC2)CC1 showed an IC50 greater than 100 µM. Work on CC1CCCCN1C(=O)C1CCN(c2ncnc3c2nc2n3CCCCC2)CC1 (configuration not stated) yielded an IC50 greater than 100 µM. Work on Cc1c(Cl)cccc1NC(=O)C1CCN(c2ncnc3c2nc2n3CCCCC2)CC1 yielded an IC50 greater than 100 µM. With Cc1cccc(NC(=O)C2CCN(c3ncnc4c3nc3n4CCCCC3)CC2)c1 the IC50 was greater than 100 µM. In the case of O=C(C1CCN(c2ncnc3c2nc2n3CCCCC2)CC1)N1CCC(Cc2ccccc2)CC1, the IC50 was greater than 100 µM. COc1ccc(Cl)cc1NC(=O)C1CCN(c2ncnc3c2nc2n3CCCCC2)CC1 gave an IC50 greater than 100 µM.
